Among the test systems are BT-549 breast; MDA-MB-435 melanoma; SW-620 colon; HCT-116 colon; HCC-2998 colon; KM12 colon; MCF7 breast; T-47D breast.
Holding throughout (assay): NCI-60 one-dose screen, 48 h (100 = growth as untreated, 0 = no growth, -100 = all killed)
Common to all, as to details: 10 µM unless noted

Consider 26 molecules from PubChem BioAssay (NCI).

Compounds without any hit were thinned out: in the full panel of roughly 83,000, 20% have a hit.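 How to read the values: 0–100, growth inhibition (40 = 60% inhibited); 0, no net growth; -100 to 0, cell death (-40 = 40% of starting cells died; -100 = all dead).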 Values without a mark were called inactive. Calls of active or inactive are those of the source. Rule for the calls: active = growth percent below 10; inactive = the rest.

Consider `CS(=O)(=O)Nc1cc(-c2ccc3ncnc(Nc4ccc5[nH]ncc5c4)c3c2)cnc1Cl`, for which the growth in the assay on BT-549 breast was 69.3%; in the assay with MDA-MB-435 melanoma it was 75%; in the assay on SW-620 colon it was 90.8%; in the assay on HCT-116 colon it was 92.2%; with HCC-2998 colon it was 92%; with KM12 colon, 102%.

Regarding `COc1cc(/C=C/C(=O)c2c(C)oc3nc[nH]c(=O)c23)ccc1O`, the growth is 100% in the assay on BT-549 breast; 102% with MDA-MB-435 melanoma; 100% in the assay on SW-620 colon; 90.2% with MCF7 breast; 102% in the assay with HCT-116 colon; 100% in the assay on HCC-2998 colon. For the same molecule, the growth in the assay on KM12 colon is 103%.

`COc1cc(-c2cc(=O)oc3cc(O)ccc23)c(OC)c2c1OCO2`: the growth in the assay with BT-549 breast was 90.9%; in the assay on MDA-MB-435 melanoma, 101%; in the assay on SW-620 colon, 96.6%; in the assay on MCF7 breast it was 102%; in the assay on HCT-116 colon it was 98.4%; in the assay on HCC-2998 colon, 97.3%. Also, the growth in the assay with KM12 colon was 93.8%.

Turning to `O=c1[nH]c2c(s1)CCCC2CN1CCCCC1` (configuration not stated), the growth with BT-549 breast is 72.6%; in the assay with MDA-MB-435 melanoma, 107%; with SW-620 colon, 114%; in the assay on MCF7 breast, 96.3%; with HCT-116 colon, 76.8%; in the assay on HCC-2998 colon, 100%.

For `O=C(Nc1ccc(F)cc1)c1c(NC(=O)C(F)(F)F)sc2c1CCCCC2`, the growth in the assay with BT-549 breast is -2.41% (active); with MDA-MB-435 melanoma, 3.22% (active); in the assay with SW-620 colon, 11.6%; with MCF7 breast, 3.61% (active); with HCT-116 colon, 1.79% (active); with HCC-2998 colon, 10.1%. Further, the growth with KM12 colon was 2.08% (active).

As to `COc1cc(NCCN(CC(C)C)C2CCCC2)c2ncccc2c1`, the growth is 98.8% in the assay with BT-549 breast; 111% in the assay on MDA-MB-435 melanoma; 72.2% in the assay with SW-620 colon; 42% with MCF7 breast; 63.4% with HCT-116 colon; 87.5% in the assay on HCC-2998 colon. The growth with KM12 colon was 86.1%.

For `COc1ccc(-c2c[nH]c(C(=O)O)c2-c2cc(OC)c3c(c2OC)OCO3)cc1`, the growth in the assay with BT-549 breast is 103%; in the assay on MDA-MB-435 melanoma, 104%; in the assay with SW-620 colon it was 103%; in the assay on MCF7 breast it was 103%; in the assay with HCT-116 colon it was 106%; in the assay with HCC-2998 colon, 100%. Further, the growth in the assay with KM12 colon is 105%.

For the molecule `Cc1ccc(-c2c(Br)c(OC(=O)CO[C@@H]3C[C@H](C)CC[C@H]3C(C)C)c(-c3ccc(C)cc3C)c(Br)c2OC(=O)CO[C@H]2C[C@@H](C)CC[C@@H]2C(C)C)c(C)c1`, the growth in the assay on BT-549 breast is 85.5%; in the assay with MDA-MB-435 melanoma it was 104%; with SW-620 colon, 109%; with MCF7 breast, 92.1%; in the assay on HCT-116 colon, 89.4%; in the assay with HCC-2998 colon, 108%.

For the molecule `CCCc1cc2c(cc1Br)OCO2`, the growth is 82.7% with BT-549 breast; 110% in the assay with MDA-MB-435 melanoma; 112% with SW-620 colon; 95% in the assay with MCF7 breast; 84.5% in the assay with HCT-116 colon; 113% with KM12 colon.

For the molecule `CCN1C(=O)N(CC)C2NC(SC)=NC21` (configuration not stated), the growth in the assay on BT-549 breast was 103%; in the assay on MDA-MB-435 melanoma, 102%; in the assay with SW-620 colon it was 97.6%; in the assay on HCT-116 colon it was 104%; in the assay on HCC-2998 colon it was 99.3%; in the assay on KM12 colon, 102%.

Turning to `O=C(Nc1ccccc1)Oc1ccccc1-c1ccccc1`, the growth was 76.3% with BT-549 breast; 99.9% in the assay with MDA-MB-435 melanoma; 99.5% with SW-620 colon; 95.5% in the assay on MCF7 breast; 77.6% in the assay on HCT-116 colon; 107% in the assay with HCC-2998 colon.

Regarding `CC(=O)OCC(=O)[C@@]1(O)CC[C@H]2[C@@H]3CC(=C(Br)Br)C4=CC(=O)CC[C@]4(C)[C@H]3C(=O)C[C@@]21C`, the growth with BT-549 breast is 73.5%; in the assay on MDA-MB-435 melanoma, 100%; with SW-620 colon, 95.3%; in the assay on HCT-116 colon, 68.3%; in the assay with HCC-2998 colon, 95.8%; in the assay on KM12 colon, 93.6%.

Regarding `COc1cc(NCCCN(CC(C)C)CC(C)C)c2ncccc2c1`, the growth in the assay on BT-549 breast is 80.4%; with MDA-MB-435 melanoma, 115%; in the assay with SW-620 colon, 67.4%; in the assay on MCF7 breast, -43.4% (active); in the assay on HCT-116 colon, 62%; with HCC-2998 colon, 86.4%. Also, the growth in the assay with KM12 colon is 84.7%.

In the case of `COc1ccccc1/C=C1\Oc2cc(OCCCN3CCCC3)ccc2C1=O`, the growth in the assay on BT-549 breast is 94.8%; with MDA-MB-435 melanoma, 91.4%; in the assay with SW-620 colon, 73%; in the assay on MCF7 breast, 80%; with HCT-116 colon it was 50.9%; in the assay on HCC-2998 colon it was 102%. Also, the growth in the assay with KM12 colon was 98.3%.

For `CCN(CCNc1cc(OC)cc2cccnc12)CCc1ccccc1`, the growth in the assay with BT-549 breast is 87.6%; in the assay on MDA-MB-435 melanoma, 104%; in the assay on SW-620 colon it was 70.7%; in the assay on MCF7 breast it was 0.943% (active); with HCT-116 colon it was 59.8%; in the assay with HCC-2998 colon it was 88.5%. In addition, the growth with KM12 colon is 85.6%.

With `COc1cc2nnn3c4ncccc4c(N=O)c3c2cc1OC`, the growth with T-47D breast was 51.8%; with MDA-MB-435 melanoma it was 90.5%; in the assay with SW-620 colon it was 46.3%; in the assay with MCF7 breast it was 21.4%; in the assay with HCT-116 colon, 28.9%; with HCC-2998 colon, 106%. Moreover, the growth in the assay with KM12 colon is 87%.

As for `CCC(C)N(CCNc1cc(OC)cc2cccnc12)CCC(C)C` (configuration not stated), the growth is 90.8% in the assay on BT-549 breast; 107% in the assay on MDA-MB-435 melanoma; 58.4% with SW-620 colon; 25.7% in the assay with MCF7 breast; 64.9% with HCT-116 colon; 79.1% with HCC-2998 colon. Besides, the growth with KM12 colon is 77.6%.

Turning to `O=C(/C=C\c1ccc(OCCCCCC[P+](c2ccccc2)(c2ccccc2)c2ccccc2)cc1)c1ccc2c(c1)OCCO2`, the growth is -16.9% (active) with BT-549 breast; -29.8% (active) with MDA-MB-435 melanoma; -41.4% (active) in the assay on SW-620 colon; 5.09% (active) with MCF7 breast; -73.1% (active) with HCT-116 colon; 32.5% with HCC-2998 colon. In addition, the growth with KM12 colon was -76.4% (active).

On to `COc1cccc2cc(-c3cc4ccccc4[nH]3)/c(=N/C(=S)Nc3ccc(C)cc3)oc12`, for which the growth is 89.6% in the assay with BT-549 breast; 85.1% with MDA-MB-435 melanoma; 78% in the assay with SW-620 colon; 74% with MCF7 breast; 49.3% with HCT-116 colon; 99.9% in the assay on HCC-2998 colon. In addition, the growth with KM12 colon was 70.9%.

As for `CCCOc1nc(SCCC)nc2c1cnn2-c1ccccc1`, the growth in the assay on T-47D breast is 115%; with MDA-MB-435 melanoma, 104%; with SW-620 colon it was 103%; with MCF7 breast, 101%; in the assay on HCT-116 colon it was 105%; in the assay on KM12 colon, 105%.

For the molecule `O=C(O)CNC(=O)CN1C(=O)c2ccccc2C1=O`, the growth in the assay on BT-549 breast was 89.5%; in the assay with MDA-MB-435 melanoma it was 107%; in the assay with SW-620 colon, 105%; in the assay on MCF7 breast, 96.3%; in the assay with HCT-116 colon it was 89.3%; in the assay with HCC-2998 colon it was 106%. The growth in the assay on KM12 colon was 115%.

For `CCCCCCCCN1C(=O)/C(=c2\sc3n(c2=O)C2C(NN=3)N(CC)C(=O)N2CC)c2ccccc21` (configuration not stated), the growth was 86.9% with BT-549 breast; 57.3% in the assay on MDA-MB-435 melanoma; 86.8% in the assay on SW-620 colon; 85.2% in the assay with MCF7 breast; 63.2% in the assay with HCT-116 colon; 103% in the assay on HCC-2998 colon. Besides, the growth with KM12 colon was 89.9%.

On to `Cc1c([N+](=O)[O-])cc(C(C)(C)C)cc1[N+](=O)[O-]`, for which the growth in the assay on BT-549 breast is 102%; with MDA-MB-435 melanoma, 107%; in the assay on SW-620 colon it was 98.9%; in the assay on MCF7 breast, 92.8%; in the assay on HCT-116 colon, 87.3%; in the assay on HCC-2998 colon, 95.2%. Also, the growth in the assay on KM12 colon is 102%.

Take `CN(C)Cc1c(-c2ccccc2)[nH]c2ccccc12`: the growth with BT-549 breast is 75.3%; in the assay with MDA-MB-435 melanoma, 105%; with SW-620 colon it was 99.6%; in the assay on MCF7 breast, 81.8%; in the assay on HCT-116 colon, 67.9%; in the assay with HCC-2998 colon it was 98.2%. In addition, in the assay on KM12 colon, the growth was 96.7%.

On to `Cc1ccccc1C(c1ccccc1)c1ccccc1C`, for which the growth in the assay with BT-549 breast was 86.1%; in the assay on MDA-MB-435 melanoma it was 105%; in the assay with SW-620 colon, 97.7%; in the assay on MCF7 breast it was 98.8%; in the assay on HCT-116 colon, 73.2%; in the assay with KM12 colon, 98.2%.

`Cn1ncc2c(Nc3ccccc3Cl)nc(Cl)nc21`: the growth in the assay on T-47D breast was 99.7%; in the assay on MDA-MB-435 melanoma, 113%; in the assay on SW-620 colon, 126%; with MCF7 breast, 104%; in the assay with HCT-116 colon, 99.4%; in the assay on KM12 colon it was 126%.
